Hits are enriched below; roughly 8.3% of the tested compounds scored in any of these assays.
Giardia FBPA inh: qHTS Assay for Inhibitors of Fructose-1,6-bisphosphate Aldolase from Giardia Lamblia; A8B2U2; purified Giardia FBPA; Potency, µM (titrated, usually from 59.6 µM), hits mostly inhibitors; hit rate 0.71% among 290,000; AID 2451, 2010; also: nearly all actives have a fitted effect of over 55% in size
Target sequence (A8B2U2 whole entry, looked up): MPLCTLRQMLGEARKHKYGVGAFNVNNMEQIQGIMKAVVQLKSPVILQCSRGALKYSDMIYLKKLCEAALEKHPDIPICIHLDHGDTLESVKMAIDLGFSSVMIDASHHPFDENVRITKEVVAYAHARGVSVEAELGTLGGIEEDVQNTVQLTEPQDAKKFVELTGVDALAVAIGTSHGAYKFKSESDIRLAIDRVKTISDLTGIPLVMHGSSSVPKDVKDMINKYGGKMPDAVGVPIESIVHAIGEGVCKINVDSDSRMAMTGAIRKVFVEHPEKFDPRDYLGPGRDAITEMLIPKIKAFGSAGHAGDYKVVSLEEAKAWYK
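Giardia FBPA (40 nM reagent) was preincubated 10 min at RT with compound (up to 57.5 uM final), then substrate plus GAPDH/TPI/NAD/arsenate coupling system with diaphorase/resazurin was added; resorufin fluorescence (525/598 nm) was read after 20 min.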
HCV inh: qHTS Assay for Inhibitors of Hepatitis C Virus (HCV); Huh7.5.1 HCVcc-Cre infection, luciferase reporter, 44 h; Potency, µM (doses to about 41.8 µM), actives largely listed as inhibitors; hit rate 3.4% among 340,000
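Infectious HCV cell culture screen: compound-treated cells (1,000/well, pre-plated 4 h) are infected with HCVcc-Cre at roughly 0.5 moi and grown 44 h. Infection is quantified by luciferase signal after 15 min substrate incubation at room temperature.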
LASV entry inh: qHTS for Inhibitors of binding or entry into cells for Lassa Virus; Potency, µM (doses to about 37.9 µM), usual class: inhibitors; hit rate 1.2% among 300,000; Lassa virus pseudotype entry inhibition, cell reporter; calls by dose curve; tested in HEK293 cells; also: nearly all actives have a fitted effect of over 50% in size
FMDV inh: High Throughput Screening for Foot and Mouth Disease Virus Antivirals | hit rate 1.2% among 410,000 | Potency, µM (series often up to 57.9 µM), hits mostly inhibitors | FMDV antiviral cell-based qHTS; calls by dose curve; tested in HEK293T cells; also: read-out not given here; nearly all actives have a fitted effect of over 45% in size
MARV entry inh: qHTS for inhibitors of binding or entry into cells for Marburg Virus | Potency, µM (doses to about 37.8 µM), usual class: inhibitors | hit rate 1.8% among 300,000 | AID 540276, 2011 | Marburg virus pseudotyped entry inhibition, cell reporter; calls by dose curve; tested in HEK293 cells
HCMV antiviral: qHTS Assay for inhibitors of the human cytomegalovirus (HCMV); HFF cells, HCMV-luciferase reporter, 72 h; active compounds read low; activity change, negative = inhibition, % at 57.5 µM; hit rate 4.5% among 410,000; AID 1259415, 2018; in the data active = activity change below about -60%; inconclusive = no clear call, values can overlap the other calls; inactive = above about -39%
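Screen run at 2 compound doses on HFFs infected with reporter HCMV, MOI 1 PFU/cell. Luciferase activity from cell lysates at 72 h post infection gave inhibition relative to buffer-only and Salinomycin wells.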
A number is an active result; 0 = inactive; ? = inconclusive; - = no result given; [ ] = another dose, or the depositor's remark. Unless noted, calls follow the shape of the dose curve; as a rule, active = well fitted curve in the direction sought with a large enough effect; inconclusive = small, poorly fitted or top-dose-only effect, or another doubt; inactive = no such curve, though single readings can be large; an effect the other way counts as inactive or inconclusive.

SMILES | Giardia FBPA inh | HCV inh | LASV entry inh | FMDV inh | MARV entry inh | HCMV antiviral
CCc1ccc(NC(=S)NCc2cccnc2)cc1 | 0 | 0 | 0 | 0 | 0 | 0
CCc1ccccc1NC(=O)CNC(=O)c1cc(C2CC2)nc2c1cnn2C(C)C | - | ? | - | 0 | - | 0
CCOc1ccc(CN(C)CC(=O)Nc2cc(C)c(C)cc2[N+](=O)[O-])cc1 | 0 | 0 | 0 | 0 | 0 | 0
COc1ccccc1/C=C(/C(=O)OCC(=O)Nc1ccccc1C)c1ccccc1 | 0 | 0 | ? | ? | 0 | -62
CN(C)CCCn1c(=O)n(CCc2ccccc2)c(=O)c2c3c(sc21)CCCCC3 | 0 | 0 | - | ? | - | 0
COc1cc2c(c3oc(=O)cc(CC(=O)O)c13)CCC(C)(C)O2 | 0 | 10µM | - | 0 | - | 0
CCn1c(-c2ccccc2F)nc2cc(NC(C)=O)cc(C(=O)NCc3ncc(C)[nH]3)c21 | - | - | - | 0 | - | -
NC(=O)c1ccc(N=Cc2ccc([N+](=O)[O-])s2)cc1 | ? | ? | ? | ? | ? | -97.5
CCOC(=O)c1c(C)[nH]c(C)c1C(=O)COC(=O)c1cccc(S(=O)(=O)N(CC)CC)c1 | - | ? | 22µM | 0 | 0 | 0
COc1cccc(C(=O)OCC(=O)N2CCc3ccccc32)c1OC | - | ? | 0 | 0 | ? | -98
CN(C)S(=O)(=O)c1cc(NC(=O)c2ccc(-n3ccnc3)c([N+](=O)[O-])c2)ccc1Cl | 0 | ? | ? | ? | ? | -71
CCCCC/C=C\C/C=C\C/C=C\CCCCCCC(=O)NC(C)C(=O)O (centres undefined) | 0 | - | - | - | - | -
CN(C)CCCNC(=O)C[C@H]1C[C@H](C(=O)N2CCOCC2)[C@@]2(CCC3CCCC3)c3[nH]c4cc(CCC(=O)N(C)C)ccc4c3CCN2C1=O | - | 0 | - | 0 | - | 0
COc1ccccc1CN1CCCC2(CCN(C(=O)c3cnccn3)CC2)C1 | 0 | - | - | 0 | - | -
CCCCC[C@H](O)/C=C/[C@H]1OC(O)C[C@H](O)[C@@H]1C/C=C\CC(=O)O (some centres undefined) | 0 | - | - | - | - | -
C=CCn1c(O)c(N=NC(=S)Nc2cccc(OC)c2)c2ccccc21 | 0 | ? | ? | 0 | ? | -75.9
O=C(Cn1ncc2c1-c1ccccc1OC2)N1CCc2ccccc21 | 0 | 0 | 0 | 0 | 0 | 0
COc1ccc(CN(C)c2ccc(S(=O)(=O)N3CCN(C)CC3)cc2[N+](=O)[O-])cc1OC | - | 0.56µM | ? | ? | ? | -86
O[C@H]1C[C@H](c2ccccc2)N(Cc2cccs2)C[C@@H]1n1cc(-c2ccc(F)cc2)nn1 | - | - | - | 0 | - | -64.4
Cc1ccc(S(=O)(=O)CCSC(=N)N)cc1 | 0 | 10µM | ? | ? | ? | 0
NC(=S)NCc1cccnc1 | 0 | 0 | - | 0 | - | 0
O=C1NC(=O)C(=CC=Cc2ccccc2)S1 | - | - | - | 0 | - | 0
COc1ccc(CC(=O)Nc2sc3c(c2C(=O)Nc2cccc(Cl)c2)CCCCC3)cc1 | - | - | 0 | ? | - | -106.4
CC[C@@]1([C@@H]2O[C@@H]([C@H]3O[C@@](O)(CO)[C@H](C)C[C@@H]3C)C[C@@H]2C)CC[C@H]([C@]2(C)CC[C@]3(C[C@H](O)[C@@H](C)[C@@H]([C@@H](C)[C@@H](OC)C(C)C(=O)O)O3)O2)O1 (some centres undefined) | 0 | - | - | - | - | -
Oc1cc2c(cc1O)[C@@H](c1ccccc1)CNCC2 | ? | 0[8.37 µM] | 0 | ? | 0 | 0
SMILES | Giardia FBPA inh | HCV inh | LASV entry inh | FMDV inh | MARV entry inh | HCMV antiviral
CCN1C(=O)NC(c2cccc(F)c2)C(C(=O)OC)=C1C (centres undefined) | - | - | - | - | 0 | -
CCCc1cc(=O)oc2cc(OCC(=O)NCCCn3ccnc3)c(Cl)cc12 | 0 | 0 | - | 0 | - | -63
O=C(CCN1C(=O)c2ccccc2S1(=O)=O)Nc1ccc(Cl)cc1 | 0 | 0 | 0 | 0 | 0 | -78
Cc1nc(NC(=O)c2ccccc2)sc1-c1csc(NCCc2ccccc2)n1 | 0 | 10µM | 0 | 0 | ? | ?
COC(=O)NC(/C=C/c1ccco1)[C@@]1(C(=O)OC)CCCC1=O (some centres undefined) | 0[12.9 µM] | - | - | - | 0 | -
CCc1cc(/C(Cc2cscn2)=N\O)c(O)cc1O | 0 | 0 | 0 | 0 | 0 | 0
Cc1cc(N2CCN(S(=O)(=O)c3ccccc3)CC2)c2ccccc2n1 | 0 | ? | 0 | ? | ? | -88.2
CCc1nn(CC(=O)NCCc2ccc(OC)cc2OC)c(=O)c2cc3sccc3n12 | - | - | - | 0 | 0 | 0
Cc1ccc(C)c(NC(=O)Cn2c(=O)n(CCCS(=O)(=O)C3CCCCC3)c(=O)c3ccccc32)c1 | - | - | 0 | 0 | 0 | 0
